For 53 compounds, Potency results are on record in PubChem BioAssay (Tox21).

The nature of test [1]: cAMP Responsive Elements (CRE) small molecule antagonists, cell-based qHTS assay: qHTS cell viability counter screen (AID 2060913). Note: nearly all actives have a fitted effect of over 40% in size. The conditions noted are these: CRE-bla HEK293T viability, CellTiter-Glo luminescence, 5 h; series mostly up to 92.4 µM. In short, it runs like this:
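CRE-bla HEK293T cells were seeded in assay medium with 10% dialyzed FBS, incubated 18 hrs at 37 C, then exposed to compounds plus 0.25 uM final NKH477 for 3 hrs. Viability was read by CellTiter-Glo luminescence after 30 min, in the same wells.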

A short description of test [2]: cAMP Responsive Elements (CRE) small molecule agonists, cell-based qHTS assay: qHTS cell viability counter screen (AID 2060914). Note: nearly all actives have a fitted effect of over 50% in size. The note with it: CRE-bla HEK293T viability, CellTiter-Glo luminescence, 5 h; series mostly up to 92.4 µM. In short, it runs like this:
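Cytotoxicity was measured as ATP luminescence (CellTiter-Glo, 30 min at room temperature) in the same wells as the CRE-bla FRET read-out. HEK293T CRE-bla cells had 3 h compound exposure at 37C/5% CO2.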
(qHTS replaces the single test concentration by a dilution series.)

Records with an inconclusive call do not appear. Where a call stands in place of a potency, no number is given. The source made the active and inactive calls. Calls come from the whole dose curve; as a rule, active = well fitted cell-killing curve with a large enough effect in the repeat runs; inconclusive = weak or mixed curves, or effect the other way; inactive = flat fitted curve, though single readings scatter.
Potency is the fitted concentration of half-maximal effect.

`Oc1cccc(-c2ccccc2)c1`: the Potency result in test [1] and in test [2] was “inactive” each time.
Take `O=P(O)(O)c1ccccc1`: the Potency entry in test [1] and in test [2] was “inactive” in each case.
In the case of `[Cl][Sn]([Cl])([Cl])[Cl]`, the Potency result in test [1] and in test [2] was “inactive” each time.
Consider `CCCCCCCCCCCCCCC(Br)C(=O)O` (stereo unspecified), for which the Potency entry in test [1] and in test [2] was “inactive” in each case.
For `O=C(Cl)/C=C/C(=O)Cl`, the Potency result in test [1] and in test [2] was “inactive” throughout.
Consider `N#CN=C1SCCN1Cc1ccc(Cl)nc1`, for which the Potency entry in test [1] and in test [2] was “inactive” each time.
Consider `C[C@]12CC[C@H]3[C@@H](CCC4=CC(=O)CC[C@@]43C)[C@@H]1CC[C@@H]2C(=O)O`, for which the Potency entry in test [1] and in test [2] was “inactive” throughout.
On to `c1coc(-c2nc3ccccc3[nH]2)c1`, for which the Potency entry in test [1] and in test [2] was “inactive” throughout.
Regarding `CN1[C@@H]2CC[C@H]1CC(OC(=O)c1cc(Cl)cc(Cl)c1)C2` (stereo partly specified), the Potency entry in test [1] and in test [2] was “inactive” in each case.
On to `CC[C@H](O)C(C[C@H](C)N(C)C)(c1ccccc1)c1ccccc1`, for which the Potency result in test [1] and in test [2] was “inactive” throughout.
Turning to `Cc1ccccc1C(=O)Nc1cccc(OC(C)C)c1`, the Potency entry in test [1] and in test [2] was “inactive” in each case.
Turning to `Nc1ncc([N+](=O)[O-])s1`, the Potency result in test [1] and in test [2] was “inactive” each time.
As for `O=C(NC(=O)c1c(F)cccc1F)Nc1ccc(Cl)cc1`, the Potency result in test [1] and in test [2] was “inactive” each time.
As to `[O]=[Cd]`, the Potency entry in test [1] and in test [2] was “inactive” in each case.
`C[C@]12CC[C@H]3[C@@H](CC[C@@]45O[C@@H]4C(O)=C(C#N)C[C@]35C)[C@@H]1CC[C@@H]2O`: the Potency result in test [1] and in test [2] was “inactive” in each case.
Consider `CC(=O)[O][Sn]([c]1ccccc1)([c]1ccccc1)[c]1ccccc1`, for which the Potency in test [1] is 6.11 µM (active); in test [2] it was 30.6 µM (active).
For `ClC1=C(Cl)[C@]2(Cl)[C@H]3[C@H]([C@H]4C=C[C@H]3C4)[C@@]1(Cl)C2(Cl)Cl`, in that order: “inactive” and “inactive”.
For `CCCOC(=O)Cc1ccc(OCC(=O)N(CC)CC)c(OC)c1`, in that order: “inactive” and “inactive”.
For `ClCCN1CCCC1`, in that order: “inactive” and “inactive”.
`O=C([O-])c1ccccn1.O=C([O-])c1ccccn1.O=C([O-])c1ccccn1.[Cr+3]`: the Potency result in test [1] and in test [2] was “inactive” in each case.
With `ClCC(Cl)CCl`, the Potency entry in test [1] and in test [2] was “inactive” each time.
Take `CC(C)(C)NC[C@H](O)c1ccc(O)cc1Cl`: the Potency result in test [1] and in test [2] was “inactive” each time.
As to `CNC(=O)Oc1ccc(N(C)C)c(C)c1`, the Potency result in test [1] and in test [2] was “inactive” each time.
Turning to `CCc1ccc(C(=O)NN(C(=O)c2cc(C)cc(C)c2)C(C)(C)C)cc1`, the Potency result in test [1] and in test [2] was “inactive” throughout.
Turning to `CCc1cccc(CC)c1N(COC)C(=O)CCl`, the Potency entry in test [1] and in test [2] was “inactive” each time.
Take `CC(Cl)CCl` (stereo unspecified): the Potency result in test [1] and in test [2] was “inactive” in each case.
Turning to `COC(=O)c1ccccc1S(=O)(=O)NC(=O)Nc1nc(C)cc(C)n1`, the Potency entry in test [1] and in test [2] was “inactive” throughout.
Consider `O=S(=O)(O)C(F)(F)C(F)(F)C(F)(F)C(F)(F)F`, for which the Potency entry in test [1] and in test [2] was “inactive” throughout.
For the compound `CCCCCCCCCCCC#N`, the Potency entry in test [1] and in test [2] was “inactive” each time.
Consider `CNC(C)Cc1ccccc1OC` (stereo unspecified), for which the Potency entry in test [1] and in test [2] was “inactive” in each case.
For `CCCCCCI`, the Potency result in test [1] and in test [2] was “inactive” throughout.
With `O=C(O)C(F)(F)C(F)(F)C(F)(F)C(F)(F)C(F)(F)C(F)(F)C(F)(F)C(F)(F)C(F)(F)F`, the Potency entry in test [1] and in test [2] was “inactive” throughout.
Take `CN=C=S`: the Potency entry in test [1] and in test [2] was “inactive” each time.
Regarding `Cc1cccc(C)c1N`, the Potency result in test [1] and in test [2] was “inactive” each time.
In the case of `C=CC[C@]1(O)CC[C@H]2[C@@H]3CCC4=CC(=O)CCC4=C3C=C[C@@]21C`, the Potency result in test [1] and in test [2] was “inactive” in each case.
Regarding `CCN[C@@H](C)Cc1cccc(C(F)(F)F)c1`, the Potency result in test [1] and in test [2] was “inactive” in each case.
On to `CNc1cnn(-c2cccc(C(F)(F)F)c2)c(=O)c1Cl`, for which the Potency result in test [1] and in test [2] was “inactive” each time.
As for `C=CC(C)(CCC=C(C)C)OC(=O)c1ccccc1N` (stereo unspecified), the Potency result in test [1] and in test [2] was “inactive” throughout.
`CC(Oc1ccc(Cl)cc1Cl)C(=O)O` (stereo unspecified): the Potency result in test [1] and in test [2] was “inactive” throughout.
On to `CCOC(=O)CBr`, for which the Potency result in test [1] and in test [2] was “inactive” throughout.
Turning to `Clc1ccc(C(Cl)(Cl)Cl)cn1`, the Potency result in test [1] and in test [2] was “inactive” each time.
For `c1ccc(N=Nc2ccccc2)cc1`, the Potency result in test [1] and in test [2] was “inactive” in each case.
Consider `Cl[C@H]1OCCO[C@@H]1Cl`, for which the Potency entry in test [1] and in test [2] was “inactive” in each case.
`Cn1[nH]nnc1=S`: the Potency result in test [1] and in test [2] was “inactive” throughout.
As for `COC(C)(C)C`, the Potency entry in test [1] and in test [2] was “inactive” each time.
Regarding `COc1cc2c(cc1OC)[C@@]13CCN4CC5=CCO[C@H]6CC(=O)N2[C@H]1[C@H]6[C@H]5C[C@H]43`, the Potency entry in test [1] and in test [2] was “inactive” throughout.
On to `C[N+](C)(C)C`, for which the Potency result in test [1] and in test [2] was “inactive” throughout.
For the compound `CCOP(=O)(O)C(N)=O`, the Potency entry in test [1] and in test [2] was “inactive” throughout.
Regarding `CCCC[P+](CC)(CCCC)CCCC` (tested in a mixture with another compound), the Potency entry in test [1] and in test [2] was “inactive” each time.
For `CCOC(=O)COc1ccc(Cl)cc1Cl`, the Potency entry in test [1] and in test [2] was “inactive” each time.
On to `CC(Cl)(Cl)[N+](=O)[O-]`, for which the Potency entry in test [1] and in test [2] was “inactive” throughout.
With `COC(=O)c1sccc1S(=O)(=O)NC(=O)Nc1nc(C)nc(OC)n1`, the Potency result in test [1] and in test [2] was “inactive” throughout.
In the case of `CN1CCC(N(Cc2ccccc2)c2ccccc2)CC1`, the Potency result in test [1] and in test [2] was “inactive” throughout.
